Among the data in PubChem BioAssay (NCI) are growth values, retold here.

This is part of a sample that, as a whole, favours compounds with a hit. Of some 83,000 tested, about 20% had one in any assay.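 96-well plates, one dose, 48 hours. Percent growth reported; active if below 10.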 Activity calls are given as the source filed them.

The assay concerns HT29 colon. Nature of the assay: NCI-60 one-dose screen, 48 h (100 = growth as untreated, 0 = no growth, -100 = all killed). As to conditions: 10 µM unless noted.
For the compound `O=C1C(Cl)=C(NCCCCCCNC2=C(Cl)C(=O)c3ccccc3C2=O)C(=O)c2ccccc21`, the growth is 98.7% (inactive).

For `CCCC/C=C/[C@@H]1C[C@H]1CCO`, the growth is 97.2% (inactive). Turning to `C=C(C)[C@@H]1CC[C@]2(CO)CC[C@]3(C)[C@H](CC[C@@H]4[C@@]5(C)CC[C@H](NCO)C(C)(C)[C@@H]5CC[C@]43C)[C@@H]12`, the growth was -39.4% (active). For `Cc1cccc(/C=C/c2c(C(=O)/C=C/c3ccccc3)c(C)nc3ccccc23)c1`, the growth is -24.2% (active).

Take `Cc1ccc(-c2nc(N3CCCNCC3)c3oc(-c4ccc(C)cc4)nc3n2)cc1`: the growth was -87.1% (active). Turning to `Cc1sc2nc(NCCc3c[nH]c4ccc(Cl)cc34)[nH]c(=O)c2c1C`, the growth was 19.6% (inactive). As for `COc1ccc(OC)c(Nc2nnc(-c3ccc(O)c(OC)c3)o2)c1`, the figure is 99% (inactive). As for `COc1ccccc1NC(=O)N=Nc1c(O)[nH]c2ccccc12`, the figure is 105% (inactive).

Take `Nc1nc2ccccc2c2c1S(=O)(=O)c1ccc(Cl)cc1C2=O`: the growth is 7.01% (active). For the compound `Nc1n[nH]c2cccc(C#Cc3cccc(C(=O)Nc4cc(C(F)(F)F)cc(C(F)(F)F)c4)c3)c12`, the growth is 46.4% (inactive). As for `CS(=O)(=O)Nc1cc(-c2ccc3ncnc(Nc4ccc5c(cnn5Cc5ccc(F)cc5)c4)c3c2)cnc1Cl`, the figure is 53.3% (inactive); as for `Fc1cc2c(cc1Cl)N(c1ncnc3ccc(-c4ccc5n[nH]nc5c4)cc13)CC2`, 95% (inactive). As to `CCN1C(=S)N(c2ccccc2)C2NC(=S)N(/N=C/C=C/c3ccccc3OC)C21` (stereo unspecified), the growth is 1.16% (active). As to `O=c1c2cccc3c(N4CCCC4)ccc(c32)c2nc3ccccc3n12`, the growth was 77.8% (inactive). Regarding `OB1OCc2cc(/C=C/c3cccc(C(F)(F)F)c3)ccc21`, the growth is 25.9% (inactive). In the case of `O=C(/C=C/c1ccccc1)Nc1ncc(Cc2ccccc2Cl)s1`, the growth is 6.09% (active). Turning to `CN(C)CCNC(=O)c1ccc(-c2nc3ccc4[nH]ncc4c3c3c2C2CCC3C2)cc1` (stereo unspecified), the growth is 34.4% (inactive). `COC12C=C/C(=C(/C(=O)OCc3ccncc3)C(=O)CCCCCCCCC3(OC)C=C/C(=C(/C(=O)OCc4ccncc4)C(=O)CCCCCCCC1)O3)O2`: the growth was 1.11% (active). As for `O=C(/C=C/c1cccc(Cl)c1)c1cccc(OCCCOc2cccc(C(=O)/C=C/c3cccc(Cl)c3)c2)c1`, the figure is 96.6% (inactive); as for `CCn1c(SCC(=O)N/N=C(\C)c2ccc(Cl)cc2)nc2c1c(=O)n(C)c(=O)n2C`, 103% (inactive).

For the compound `Cc1ccc(C[P+](c2ccccc2)(c2ccccc2)c2ccccc2)cc1`, the growth is 2.44% (active).

As to `Clc1ccc2c(NC3CCC(N4CCOCC4)CC3)ccnc2c1` (stereo unspecified), the growth was 84.7% (inactive). `Cc1ccc(C2=Nc3c(N)ncnc3NC(c3cccc(Nc4ccnc5cc(C(F)(F)F)ccc45)c3)C2)cc1` (stereo unspecified): the growth was 5.98% (active). With `COc1ccc(-c2noc(C(=O)O)c2-c2cc(OC)c(OC)c(OC)c2)cc1`, the growth is 4.82% (active). In the case of `CCOC(=O)c1nn(-c2ccc(S(N)(=O)=O)cc2)c2nc(C)cc(=O)n12`, the growth was 109% (inactive).

With `CCSC(SCC)c1ccc(Cl)cc1`, the growth is 97.4% (inactive). On to `CSc1nc2ccccc2cc1/C=C1/C=C(c2ccccc2)NC1=O`, for which the growth is 38.9% (inactive). As for `COC1/C=C/OC2(C)Oc3c(C)c(O)c4c(O)c(c(/C=N/Nc5ccc([N+](=O)[O-])cc5[N+](=O)[O-])c(O)c4c3C2=O)NC(=O)C(C)=C/C=C/C(C)C(O)C(C)C(O)C(C)C(OC(C)=O)C1C` (stereo unspecified), the figure is -37.2% (active). For the compound `O=C1C(Cl)=C(Nc2ccc(S(=O)(=O)N3CCOCC3)cc2)C(=O)c2ccccc21`, the growth is 49.2% (inactive). As to `c1csc(-c2ccc(CNc3c4ccccc4nc4ccccc34)cc2)c1`, the growth was -46.8% (active). The figure for `Nc1ncc(-c2ccc3ncnc(Nc4cccc(Cl)c4)c3c2)cn1` is 40% (inactive). Turning to `CCOC(=O)C#Cc1c(C(=O)OCC)nnn1Cc1ccc([N+](=O)[O-])cc1`, the growth is 7.68% (active).

Consider `O=C(CSc1nc2ccc([N+](=O)[O-])cc2[nH]1)Nc1ccc([N+](=O)[O-])cc1`, for which the growth is 13.1% (inactive). Consider `CC(C)(Sc1cc(C(C)(C)C)c(OC(=O)CCCC(=O)O)c(C(C)(C)C)c1)Sc1cc(C(C)(C)C)c(OC(=O)CCCC(=O)O)c(C(C)(C)C)c1`, for which the growth was 26.9% (inactive).

For the compound `O=C(N(c1ccccc1)c1ccccc1)n1cc(I)c2nc(Cl)nc(Cl)c21`, the growth was 29.7% (inactive). `NC(=O)CSc1oc(-c2ccccc2)nc1S(=O)(=O)c1ccc(Br)cc1`: the growth is 50.2% (inactive).
